Source: PubChem (National Center for Advancing Translational Sciences (NCATS))
Shown is part of a subset that was picked to be rich in hits.
IL-1B inflam inh: inhibitors of inflammasome signaling (IL-1 beta secretion); activity change, % at 57.5 µM; THP-1 LPS/ATP IL-1B secretion, AlphaLISA, 16 h; stronger effect = lower value; AID 743279; 4.7% of 360,000 active; in the data active = activity change below about -50%; inconclusive = mostly about -30% to -49%
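Secreted IL-1B measured by AlphaLISA bead assay after 16 h compound exposure of THP-1 cells; compounds (final up to 57.5 uM) added 1 h before LPS (250 ng/mL) and ATP (1.25 mM) stimulation; lower signal means less secretion.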
HT1080-NT tox: kills 2HG-producing HT-1080-NT fibrosarcoma cells; AID 686970; HT-1080-NT fibrosarcoma viability, CellTiter-Glo ATP luminescence, 48 h; 1.6% of 360,000 active; Potency, µM (titrated, usually from 46.1 µM), for inactives: at the highest dose activity, negative = less viability, most hits filed as cytotoxic;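 also: NT is the 2HG producing partner of a matched IDH1 knockdown line; potency is read from the fitted curve at half-maximal effect; 0% = DMSO-treated cells and -100% = media-only wells without cells; nearly all actives have a fitted effect of over 55% in size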
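HT-1080-NT; 750 cells/well; 5% FBS RPMI; 48 h compound, 37 degrees C; CellTiter-Glo luminescence; curve fitting and curve-class assignment.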
HT1080 IDH1KD tx: HT-1080 IDH1 knockdown cell toxicity (counter line); HT-1080 IDH1 knockdown viability, ATP luminescence, 48 h; Potency, µM (doses to about 46.1 µM), for inactives: at the top dose activity, negative = toxicity, most hits filed as cytotoxic; 2% of 360,000 active; AID 686971;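 also: potency is read from the fitted curve at half-maximal effect; 0% = DMSO wells and -100% = cell-free medium wells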
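In this qHTS, HT-1080 cells depleted of IDH1 are exposed for 48 h at 37 °C to compound titrations. Toxicity is scored from CellTiter-Glo luminescence, with DMSO as full viability and medium alone as none.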
ALOX12 inh: inhibitors of human 12S-lipoxygenase ALOX12; P18054; purified 12hLO, xylenol orange hydroperoxide absorbance; Potency, µM (highest dose often 108 µM), inactives show at the top dose activity change, negative = inhibition, hits mostly inhibitors; 1.1% of 580,000 active; AID 1671190; also: potency is read from the fitted curve at half-maximal effect
Target sequence (P18054 whole entry, looked up): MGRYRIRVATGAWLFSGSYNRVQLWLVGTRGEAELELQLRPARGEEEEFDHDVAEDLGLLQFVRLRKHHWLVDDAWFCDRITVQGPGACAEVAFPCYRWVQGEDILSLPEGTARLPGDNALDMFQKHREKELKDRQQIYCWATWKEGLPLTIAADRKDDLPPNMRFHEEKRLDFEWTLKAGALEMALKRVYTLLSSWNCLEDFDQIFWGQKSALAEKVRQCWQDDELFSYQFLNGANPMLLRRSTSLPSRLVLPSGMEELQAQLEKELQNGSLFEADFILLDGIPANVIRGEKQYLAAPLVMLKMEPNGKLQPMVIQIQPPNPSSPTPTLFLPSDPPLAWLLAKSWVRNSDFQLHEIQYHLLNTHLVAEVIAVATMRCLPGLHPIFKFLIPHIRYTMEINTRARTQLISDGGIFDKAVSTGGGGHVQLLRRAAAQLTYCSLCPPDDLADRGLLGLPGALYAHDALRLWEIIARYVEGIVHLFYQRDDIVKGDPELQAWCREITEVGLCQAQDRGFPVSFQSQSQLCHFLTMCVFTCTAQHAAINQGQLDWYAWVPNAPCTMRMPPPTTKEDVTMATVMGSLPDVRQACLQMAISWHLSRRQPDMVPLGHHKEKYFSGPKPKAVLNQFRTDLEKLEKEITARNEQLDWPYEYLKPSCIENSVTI
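Hydroperoxide product was detected by ferrous iron/xylenol orange as the 573 to 405 nm absorbance ratio. Arachidonic acid at 40 uM (final) was turned over for 30 min at room temperature by 150 nM human 12hLO, pH 7.0 Hepes buffer, after 15 min compound preincubation.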
DT40 TDP1 CPT: growth inhibition of DT40 Tdp1-/-;hTDP1 cells with camptothecin (screen for TDP1 inhibitors) | Potency, µM (titrated, usually from 46.2 µM), without a hit: at the highest dose activity change, negative = growth inhibition, actives largely listed as inhibitors | 12% of 420,000 active | chicken DT40 Tdp1-/-;hTDP1 cells + 20 nM CPT, ATP luminescence, 48 h; also: potency is read from the fitted curve at half-maximal effect; nearly all actives have a fitted effect of over 55% in size
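Cell growth measured by CellTiter-Glo luminescence after a minimum 48 h, 37 C compound exposure with 20 nM CPT in Tdp1-knockout DT40 cells stably expressing hTDP1, seeded 400/well; qHTS titration format.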
DT40 TDP1 no CPT: qHTS for Inhibitors of human tyrosyl-DNA phosphodiesterase 1 (TDP1): qHTS in cells in absence of CPT | DT40 Tdp1-/- hTDP1 cells, no CPT, ATP luminescence, 48 h | Potency, µM (top dose mostly 46.2 µM), for the others: at the highest dose activity change, negative = growth inhibition, actives largely listed as inhibitors | 15% of 420,000 active | AID 686978, 2013; also: potency is read from the fitted curve at half-maximal effect; nearly all actives have a fitted effect of over 55% in size
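Chicken DT40 Tdp1-/- cells complemented with human TDP1, screened without camptothecin (DMSO vehicle only), 400 cells/well. Compounds pin-transferred, cells incubated at 37 °C for at least 48 hr. Growth read as ATP-dependent luminescence (CellTiter-Glo, 30 min at RT).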
* hit, by the source's call; ? = inconclusive; · = no result shown; ! = not active in a repeat; [ ] = remark or other dose. Unless noted, calls follow the shape of the dose curve; as a rule, active = well fitted curve in the direction sought with a large enough effect; inconclusive = small, poorly fitted or top-dose-only effect, or another doubt; inactive = no such curve, though single readings can be large; an effect the other way counts as inactive or inconclusive. Unless noted, % is scaled to controls: 0 for no effect and ±100 for the full control effect.

SMILES	IL-1B inflam inh	HT1080-NT tox	HT1080 IDH1KD tx	ALOX12 inh	DT40 TDP1 CPT	DT40 TDP1 no CPT
NC(=S)Nc1ncc(C(F)(F)F)cc1Cl	57.0	0.1%	2.7%	39.8µM*	22.1%	-9.7%
Cc1ncsc1CCC(=O)N1CCCC(c2nc(-c3ccncc3)ncc2-c2ccccc2)C1 (stereo unspecified)	·	·	·	-16.2%	8.6%[9.04 µM]	20.6µM*
CC(=O)N(C)c1ccc(NC(=O)Nc2ccc(Cl)cc2)cc1	-24.6	-2.5%	-0.1%	0.0%	?	18.4µM*
C#CCOCCOCCOCCNc1nc(N2CCN(C(=O)CCCCCCCCCCNC(=O)[C@H](CCCCN)n3cc(C)nn3)CC2)nc(N2CCN(C(=O)CCCCCCCCCCNC(=O)[C@H](CCCCN)n3cc(CCCC(=O)O)nn3)CC2)n1	0.0	0.7%	3.2%	·	-3.9%	-6.6%
CCCNC(=O)CSc1nc(-c2ccc(OC)cc2)cc(C(F)(F)F)n1	·	·	·	27.1%	?	?
O=C(CP(=O)(c1ccccc1)c1ccccc1)N/N=C/c1cc(Br)cc(Br)c1O	65.4	-9.6%	?	-1.9%	14.6µM*	14.6µM*
CCCN1C(=O)C2(c3ccccc31)c1c(oc3ccccc3c1=O)C(=O)N2CCO (stereo unspecified)	·	·	·	-15.8%	-28.0%	-3.9%
CN(C)S(=O)(=O)c1ccc(C(=O)NCCSc2c(-c3ccc(Cl)cc3)[nH]c3ccccc23)cc1	·	·	·	-3.4%	4.11µM*	5.17µM*
Cn1ncc(N2CCC(C(=O)NCc3cc(F)ccc3F)C2)cc1=O (stereo unspecified)	·	·	·	-10.4%	·	·
COc1ccccc1NS(=O)(=O)c1ccc(N/N=C/c2c(C)nn(-c3ccccc3)c2N2CCCC2)c([N+](=O)[O-])c1	-24.1	-1.4%	6.6%	-5.3%	?	6.51µM*
O=C(NCCC1=CCCCC1)c1ccccc1C(F)(F)F	·	·	·	-11.2%	·	·
NS(=O)(=O)c1ccc(NN=C2CCCC2)c([N+](=O)[O-])c1	·	·	·	61.2%	·	·
O=C(/C=C/c1ccc(-c2ccccc2[N+](=O)[O-])o1)c1ccccc1	-66.7*	-28.3%	-25.9%	-9.0%	?	23.1µM*
CCOc1ccc2[nH]cc(S(=O)(=O)c3ccc(C)cc3)c(=O)c2c1	3.9	5.3%	0.3%	16.5%	?	?
O=C(Nc1cccnc1)c1ccc(COc2ccccc2Br)o1	-11.7	4.47µM*	10µM*	-11.3%	?	?
Cc1ccc(NC(=O)CSc2cn(CC(=O)N3CCCC3)c3ccccc23)cc1Cl	·	·	·	-22.7%	25.9µM*	?
CC(C)(CC(=O)N1CCN(c2ccc(Cl)cc2)CC1)CC1=NS(=O)(=O)c2ccccc2N1	-50.9*	?	-28.1%	0.0%	18.4µM*	11.6µM*
CCOc1ccc(S(=O)(=O)N(CC(=O)Nc2cccnc2)c2ccccc2)cc1	·	·	·	-17.1%	?	16.4µM*
CCCCNC(=S)N=Nc1c(O)[nH]c2ccccc12	-17.4	-3.8%	?	4.0%	?	10.3µM*
CC[C@]1(c2ccccc2C)ON(c2ccccc2C(F)(F)F)C1=O	-2.0	3.3%	-6.3%	2.2%	-2.8%	-13.8%
Cc1ccc2nc(C(=O)N3CCN(c4cccc(Cl)c4)CC3)cn2c1	·	·	·	17.1%	·	·
CN(CC(=O)Nc1ccc(C#N)cc1)Cc1ccc(Cl)cc1	-9.7	?	?	?	?	?
COc1ccc(-c2nn(-c3cc(C)ccc3C)c(OC(C)=O)c2-c2ccc(NC(C)=O)cc2)c(OC)c1	·	·	·	-16.4%	·	·
O=C1NCCCCCCN(C(=O)C2(c3ccccc3)CC2)[C@H]2CCCC[C@@H]12	·	·	·	63.9%	·	·
O=C(C=P(c1ccccc1)(c1ccccc1)c1ccccc1)c1ccccc1-c1ccccc1C(=O)C=P(c1ccccc1)(c1ccccc1)c1ccccc1	?	13µM*	7.31µM*	?	0.731µM*	0.581µM*
